USP30 inh: human USP30 deubiquitinase inhibition; Q70CQ3; purified USP30, Ub-rhodamine cleavage fluorescence; inhibition, % at 25 µM; 5.3% of 47,000 active; AID 1645860
Target sequence (Q70CQ3 whole entry, looked up): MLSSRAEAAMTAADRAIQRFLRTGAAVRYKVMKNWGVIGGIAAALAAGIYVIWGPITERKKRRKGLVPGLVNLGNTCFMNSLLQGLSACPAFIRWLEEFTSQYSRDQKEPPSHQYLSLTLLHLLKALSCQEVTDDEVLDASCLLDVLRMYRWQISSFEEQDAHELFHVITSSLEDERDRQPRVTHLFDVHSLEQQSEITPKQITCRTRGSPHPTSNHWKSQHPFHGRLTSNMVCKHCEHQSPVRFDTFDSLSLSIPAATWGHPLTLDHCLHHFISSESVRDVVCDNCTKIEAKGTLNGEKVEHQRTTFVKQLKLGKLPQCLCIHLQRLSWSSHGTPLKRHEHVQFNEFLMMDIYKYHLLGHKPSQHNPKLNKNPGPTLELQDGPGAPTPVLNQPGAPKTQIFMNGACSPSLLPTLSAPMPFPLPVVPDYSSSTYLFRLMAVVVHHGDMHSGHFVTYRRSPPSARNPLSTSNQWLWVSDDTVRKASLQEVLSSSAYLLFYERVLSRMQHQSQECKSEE
USP17 inh: blocks human USP17 ubiquitin-rhodamine cleavage; inhibition, % at 50 µM; 6.5% of 47,000 active; purified USP17, Ub-rhodamine cleavage fluorescence, 3 h; AID 1645855
Each line names hits and unclear results; the compound was inactive in the other large screens. Rows were chosen to be rich in hits. Some 9.6% of all compounds tested hit in one or more screens of this group. Cut-off read from the data, not from the text of the source: active = inhibition above about 30%; inactive = the rest.

N#Cc1ccc(NC(=O)COC(=O)C(Cc2c[nH]c3ccccc23)NC(=O)c2ccc(F)cc2)cc1 (stereo not drawn)	none
COc1cccc(C2CC(=O)Nc3n[nH]c(-c4ccccc4)c32)c1 (stereo not drawn)	USP30 inh 63.5, USP17 inh 67.7
CCCc1cc(=O)oc2cc(C)cc(OCC(=O)N3CC[C@@]4(O)CCCC[C@H]4C3)c12	none
O=C(CCCCn1c(=O)c2ccccc2n(CC(=O)Nc2ccc(F)cc2)c1=O)NCCc1ccccc1	USP17 inh 46.7
CC(C)c1ccc(C(C(=O)NC2CCCCC2)N(C(=O)c2cnccn2)c2cccc(F)c2)cc1 (stereo not drawn)	USP30 inh 65.5
O=C1COc2ccc(C(=O)COC(=O)CCc3nc4ccccc4s3)cc2N1	USP30 inh 30.0, USP17 inh 48.1
COc1ccccc1NC(=O)CSc1ncc(S(=O)(=O)c2ccc(C(C)C)cc2)c(N)n1	none
CCN(Cc1ccncc1)C(=O)c1cc(-c2ccc(OC)cc2)nc2ccccc12	none
Cc1ccn2c(=O)cc(COc3cccc(NC(=O)Nc4ccccc4)c3)nc2c1	none
O=C(Cn1cc(C(=O)c2ccccc2)c(=O)c2cc(F)ccc21)Nc1ccc2c(c1)OCCO2	none
O=C(Cc1ccc2c(c1)OCCO2)Nc1ccc(F)cc1F	none (no result: USP30 inh)
CCC(=O)Nc1c(C)noc1/C=C\c1ccc(S(=O)(=O)Nc2ccccc2CC)cc1	none
COc1cccc(-n2nnc(-c3nnc(-c4ccccc4C)o3)c2C)c1	USP30 inh 48.8
CCCCCCNc1ncnc2c1sc1nc(-c3ccccc3)c3c(c12)CC(C)(C)OC3	USP30 inh 31
CN(C(=O)c1noc2c1CCc1sccc1-2)c1ccccc1F	none
CC(C)N1CCn2c(nc3cc(C(=O)NC4CCCCCC4)ccc32)C1=O	none
O=C(Nc1ccc(Cl)cc1)C1CCCN(c2cnccn2)C1 (stereo not drawn)	USP17 inh 33
COc1ccccc1-c1nc(-c2nnn(-c3ccc(F)cc3)c2C)no1	none (no result: USP30 inh)
CCC(NC(=O)N1CCOCC1)(C(F)(F)F)C(F)(F)F	none
Cc1ccccc1-c1nnc(-c2ccc(C(=O)N(C)Cc3cccc(F)c3)cc2)o1	USP30 inh 40
O=C(CN1C(=O)CC(c2ccc(F)cc2)=Nc2ccccc21)Nc1ccccc1	USP17 inh 37.8
COc1ccc(-n2c(/C=C/c3cccc4ccccc34)nc3ccccc3c2=O)cc1	none
O=C(N[C@H]1[C@H](O)[C@H](O)C[C@@H]1C1CCCCC1)c1cncnc1	none
COc1cccc(C(=O)Nc2ccc(N3CCCC3=O)c(C)c2)c1OC	none
COc1nn(C)cc1C(=O)N1CCC(C(=O)Nc2ccc(Br)c(C)c2)CC1	none
c1ccc2c(-c3nc(C4CC4)no3)nnc(NC3CCCC3)c2c1	USP30 inh 38.6
O=C(CSc1nnc(-c2cccnc2)o1)Nc1ccc(F)cc1	none
Cc1ccc2nc(Cl)c3cc(C(=O)N4CCC(C)CC4)sc3c2c1	none
c1ccc2c(c1)cnn1c(-c3ccncc3)nnc21	none
CCc1cc(=O)n(CC(=O)N2CCN(C)CC2)c2c1c(C)nn2-c1ccc(C)cc1	none
Cc1c(Cl)cccc1NC(=O)Cn1cc(C(=O)C2CC2)c2ccccc21	none
Cn1c(SCC(=O)Nc2ccc(N3CCOCC3)cc2)nnc1-c1cccc(F)c1	none
CC(=O)N1C[C@H](c2ccccc2)[C@H]2CN(C(=O)c3ccc(=O)[nH]c3)CC[C@H]21	USP30 inh 30.3
O=C(C1CC1)N1CCCCCC1C1CCN(c2ncccn2)CC1 (stereo not drawn)	none
Cc1ccnc(NC(=O)c2ccn(COc3ccc(F)cc3)n2)c1	USP30 inh 40.0
CC1=NS(=O)(=O)c2cccnc2N1c1cc(C)cc(C)c1	none
Cc1ccc(-n2nc(C)c(/C=C(\C#N)c3nc4ccccc4[nH]3)c2C)cc1C	none
Cn1c(-c2nnc(SCC(=O)Nc3ccccc3F)o2)cc2ccccc21	USP30 inh 81.8, USP17 inh 43.2
COc1ccc(-n2c(=O)c(CCC(=O)O)nc3ccccc32)cc1	USP17 inh 50.1
O=C(Cn1c(=O)c2ccccc2n(CC(=O)Nc2cccc(F)c2)c1=O)NCCc1ccccc1	USP30 inh 37.6
Cc1nn(CC(=O)NCc2ccccc2F)c2ccccc12	USP17 inh 51
COc1cc(CC(=O)N(c2nc3ccccc3s2)c2c(C)cccc2C)cc(OC)c1OC	none
Cc1cc(SCC(=O)NCc2ccccc2)nc(-c2ccccc2)n1	none
Cc1cccc2cc3c(nc12)N(C(=O)C1CC1)CC3	USP17 inh 34.9
O=C(c1ccccn1)N1CCc2[nH]nc(-c3ccc(F)cc3)c2C1	none
COc1cccc(-c2cc(C(=O)Nc3cccc(C)c3)[nH]n2)c1	none
COCC(C)n1c(C)cc(C(=O)CSc2nncn2-c2ccccc2OC)c1C (stereo not drawn)	none
Cc1ccc(-c2nnc(-c3nnn(-c4ccc(C)cc4)c3C)o2)cc1	USP30 inh 35.1
NC(=O)c1ccsc1NC(=O)COC(=O)c1ccc(Cl)c(Cl)c1	none
Cc1ccc(NC(=O)C(C)Sc2nnc(-c3cccnc3)n2C)cc1 (stereo not drawn)	none (no result: USP30 inh)
CCOc1ccc2c(c1)c(=O)c(C(=O)c1ccc(C)cc1)cn2CC(=O)Nc1ccc(OC)cc1	USP17 inh 56
Cc1ccccc1-c1nnc(-c2ccc(C(=O)N(C)C(C)c3ccccc3)cc2)o1 (stereo not drawn)	none
O=C(NCCN1CCOCC1)c1[nH]nc2c1CCc1ccccc1-2	none
O=C1c2ccccc2-c2nnc(-c3ccncc3)cc21	USP30 inh 33.8, USP17 inh 47.1
CCc1cc2c(=O)n(Cc3ccco3)c(SCC(=O)Nc3ccccc3O)nc2s1	USP30 inh 44 (no result: USP17 inh)
O=C(NCCc1c[nH]c2ccc(F)cc12)c1cn2cc(Cl)ccc2n1	none
Cc1ccccc1CNC(=O)c1cccc(-c2cnc(NC3CCCCC3)nc2)c1	none
Cc1cccn2c(=O)c3c(nc12)CCN(C(=O)c1cccs1)C3	none
CCn1c(C(=O)O)c(CNCCC2=CCCCC2)c2ccccc21	none
COc1ccc(C(=O)N2CCN(Cc3cc(=O)n4ccccc4n3)CC2)cc1	USP30 inh 36
CCOC(=O)c1cc2c(ccn2C)n1Cc1cccc2ccccc12	USP17 inh 54.0
O=C(c1cnc2ccccc2n1)N1CCC(c2nc(-c3ccc(F)cc3)no2)CC1	none
O=C(c1n[nH]c2c1CCCC2)N1CCCC(c2nnc(-c3ccccc3)o2)C1 (stereo not drawn)	none
COc1ccc(Cc2c(O)n(Cc3ccccc3)c(=O)[nH]c2=O)cc1OC	none
Cc1sc(-c2cccnc2)nc1OC(=O)c1cccc(C(F)(F)F)c1	none
O=C(Cc1ccc(-n2c(=O)c3ccccc3n(CC(=O)Nc3cc(Cl)cc(Cl)c3)c2=O)cc1)NCCc1ccccc1	none
Cc1noc(-c2ccc(N3CCCC(C(=O)Nc4cccc(F)c4C)C3)nc2)n1 (stereo not drawn)	none
CCOC(=O)N1CCN(S(=O)(=O)c2ccc(C(=O)Nc3ccc(S(N)(=O)=O)cc3)cc2)CC1	none
CCOc1ccc(Nc2nc3ccccc3nc2Nc2cc(C)nn2-c2ccc([N+](=O)[O-])cc2)cc1	USP17 inh 41.9
CC1=C(C(=O)NCc2ccccc2)C(c2ccccc2F)n2ncnc2N1 (stereo not drawn)	none
O=C(c1cnn(-c2ccccc2)c1C1CC1)N1CCCCCC1	none
Cc1ccnc(NC(=O)c2ccn(COc3ccc(Cl)cc3)n2)c1	USP30 inh 71.7, USP17 inh 46.6
O=C(NCCNS(=O)(=O)c1ccc(Cl)c(Cl)c1)c1ccccc1	none
Cc1nc2cc(-c3nccn3C)nn2c(N2CCCC(CO)C2)c1C (stereo not drawn)	none

Screening data from PubChem BioAssay.
